Peg3 promoter – Peg3 promoter-driven luciferase inhibitors, primary screen, cell-based, HeLa, luciferase luminescence; HeLa PEG-Prom luciferase reporter, overnight; inhibition, % at 20 µM; 360,000 tested, 1.7% active; AID 588405, 2011;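 active = inhibition of at least 50% at 20 µM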
TWEAK Fn14 block – inhibitors of TWEAK-Fn14 signaling, primary screen, luciferase reporter cells, uHTS | TWEAK-stimulated Fn14 reporter cells, luciferase luminescence, 8 h | inhibition, % at 10 µM | 360,000 tested, 2% active | AID 1159606, 2016; in the data active = inhibition above about 50%
KKLEB tox – cytotoxicity in KKLEB CF airway cells, primary screen, cytotoxicity control for CF NF-kB inhibitor project, cell-based, uHTS, fluorescence assay plates. AID 602141, 2011. KKLEB CF airway cells viability, ATPlite luminescence, overnight; hits give low values; cells stimulated with P. aeruginosa culture filtrate. activity change (cytotoxicity), % at 5 µM. 360,000 tested, 0.36% active;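 active = corrected activity change at or below -50% at 5 µM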
HIF-2a block – HIF-2a reporter inhibitors, primary screen, luminescence, 786-0 RCC cells | 786-0 RCC cells HIF-2a reporter, luciferase luminescence, overnight | inhibition, % at 18.8 µM | 360,000 tested, 0.72% active;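 active = inhibition of the luminescence signal of 40% or more relative to plate controls, in a single-dose primary screen at 18.75 µM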
TROY signal inh – inhibitors of TROY-driven NF-kB signaling, primary screen, Q293 LMP1-TROYcd cells, NF-kB luciferase, uHTS. Q293 LMP1-TROYcd NF-kB luciferase reporter, 4 h. inhibition, % at 10 µM. 360,000 tested, 0.98% active. AID 1347056, 2019;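 active = compounds whose plate-normalised and pattern-corrected inhibition of the luciferase reporter signal at the single screening dose is 50% or more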
CF NFkB block – inhibitors of PAF-induced NF-kB signaling, primary screen, cell-based, GFP fluorescence, uHTS; KKLEB NF-kB-GFP reporter, GFP fluorescence overnight; inhibition, % at 5 µM; 360,000 tested, 0.86% active; AID 588850, 2011;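 active = at least 50% inhibition at 5 µM, scaled per plate between neutral and stimulator controls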;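 note: PAF is a Pseudomonas aeruginosa culture filtrate used as stimulus; plate controls were PAF-stimulated DMSO wells for no effect and unstimulated DMSO wells for full effect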
The depositor's hits bear a star; x = not tested or not shown. The list is not random: actives were taken first. Their share in the collection is about 4%.

SMILES	Peg3 promoter	TWEAK Fn14 block	KKLEB tox	HIF-2a block	TROY signal inh	CF NFkB block
Cc1cc(N2CCN(C)CC2)nc2ccc(NC(=S)NCCC(C)C)cc12	-11	25	-5	-47	54*	16
CN(C)c1ccc(C=O)c(Oc2ccccc2)c1	-24	-35	0	-33	-16	10
CN1CCN(c2ccc(NC(=O)c3ccc(-c4ccc(Br)cc4)o3)cc2)CC1	89*	-100	-36	-16	-7	-23
O=C(Nc1cccc(Cl)c1N1CCCCC1)c1ccc2c(c1)OCCO2	-14	-15	-5	-3	2	-2
CCOc1cc(/C=N\NC(N)=O)cc(Br)c1OC(C)C	56*	4	-2	8	1	10
CCCCNC(=O)C1(C)CCN1C(=O)c1cc(-c2ccccc2)cs1 (configuration not stated)	-2	-9	10	-11	-10	-10
CC(C)(C)n1ncc2c(=O)n(CC(=O)N3CCc4ccccc43)cnc21	-7	59*	-4	-56	60*	-2
CCOC(=O)c1c(C)[nH]c(C(=O)N/N=C\c2ccccc2O)c1C	-71	12	-12	-301	-34	10
CC1(C(=O)OCC(=O)Nc2nc(-c3ccc(F)c(F)c3)cs2)CC1(Cl)Cl (configuration not stated)	-45	72*	-5	-88	82*	-20
Cc1cc(-n2c(C)cc(C(=O)CCl)c2C)no1	75*	16	-12	14	9	50
Fc1ccc(-n2nnnc2-c2cnc(-c3cccs3)nc2C(F)(F)F)cc1	100*	102*	-15	5	59*	-7
O=C(NCCC1=CCCCC1)C1CCN(C(=O)Nc2ccccc2)CC1	1	110*	4	7	-3	-4
O=C1/C(=C/C=C/c2ccccc2)Oc2c1ccc(O)c2CN1CCN(CCO)CC1	-21	2	6	0	-24	2
O=C(NCc1ccccc1)C1CCCN(C(=O)c2ccc(F)cc2)C1 (configuration not stated)	6	2	-15	-4	4	13
C/C(N=Nc1nc2ccccc2s1)=N\Nc1ccccc1O	36	80*	-37	-18	7	47
Cc1cccc(-c2ccc3[nH]c4c(c3c2)CCN2C[C@@H]([C@H](C)O)[C@@H](N(C)C(=O)NC3CCCCC3)C[C@@H]42)c1	21	17	-2	14	-11	17
CCC[C@H]1CN(c2ccc(Br)cc2)C(=O)[C@@H]1CC(=O)Nc1ccc(OC)cc1	5	10	-4	-9	24	-10
Cc1cccc(-n2ccnc2SCC(=O)Nc2ccc3c(c2)OCCO3)c1	-67	6	-3	-74	51*	1
O=C(Nc1cc(Cl)ccc1N1CCCC1)C1=COCCO1	3	-9	0	-5	2	11
CCOc1cc(/C=C2\COc3ccccc3C2=O)ccc1OCC(=O)N(C)C	62*	79*	-12	25	2	19
COc1ccc(-c2nn(-c3ccccc3)cc2C(=O)n2nnc3ccccc32)cc1	56*	-3	-25	16	10	30
CCCCN(CC)Cc1ccc(CNC(=S)Nc2c(C)cc(C)cc2C)o1	6	5	0	12	-4	-8
O=C(O/N=C\c1ccc(N2CCCCC2)c([N+](=O)[O-])c1)c1c(F)cccc1F	-29	78*	-4	-43	x	14
CC(C)C[C@H](NC(=O)c1nc[nH]c1C(=O)NC(c1ccccc1)c1ccccc1)C(=O)OC(C)(C)C	84*	34	-2	35	28	34
O=C(CNC(=O)/C(=C\c1ccccc1)NC(=O)c1ccc(Br)cc1)OCc1ccccc1	1	73*	4	9	x	-14
SMILES	Peg3 promoter	TWEAK Fn14 block	KKLEB tox	HIF-2a block	TROY signal inh	CF NFkB block
Oc1ccc(C[C@H]2CNC(=S)N2C[C@H]2CCCN2C[C@H](Cc2ccccc2)N2C[C@H](Cc3ccc(O)cc3)N(CCc3ccccc3)C2=S)cc1	76*	27	-6	-49	33	42
C(=C\c1ccco1)/c1nc2ccccc2[nH]1	-199	2	-2	-187	-13	10
CC1(c2nnnn2-c2ccc3c(c2)OCCO3)CCC(=O)N1C1CCN(Cc2ccccc2)CC1 (configuration not stated)	x	80*	x	18	50	x
COc1ccc(N2C(=O)C(Cl)=C(Oc3cccc(OC)c3)C2=O)cc1	107*	1	4	93*	-6	12
O=[N+]([O-])c1ccc(CN2CCN(c3nc4ccccc4s3)CC2)cc1	-44	-18	-2	-94	-8	13
CCC(C(=O)Nc1ccc2c(c1)OCCO2)n1c(=O)[nH]c2ccccc2c1=O (configuration not stated)	34	76*	3	27	60*	-4
O=C(CSc1nc2ccccc2s1)N/N=C/c1ccccc1C(=O)O	-150	89*	-3	-68	82*	-23
COc1ccc(OC)c(-c2csc(NC(=O)CSc3nnnn3C)n2)c1	6	-30	6	-24	4	-6
O=C(Cc1ccc(NC(=O)C2CCN(C(=O)c3ccccc3)CC2)cc1)Nc1ccc(C(=O)N2CCOCC2)cc1	-5	10	9	3	13	-22
O=C1C(Nc2ccccc2)=C(N2CCCCC2)C(=O)c2ccccc21	34	21	4	-1	-37	16
COc1ccc(NC(=O)c2ccc(S(=O)(=O)N(C)c3ccccc3)cc2)cc1S(=O)(=O)N1CCOCC1	27	10	2	14	28	-5
CN(C)c1ccc(Cc2cc3c(O)ccc(O)c3cc(Cc3ccc(N(C)C)cc3)c2=O)cc1	25	42	1	48*	-5	-8
CS(=O)(=O)Nc1cccc(NC(=O)C2Cc3c(-c4ccco4)ccnc3O2)c1 (configuration not stated)	39	-29	-33	21	10	24
COC(=O)c1ccccc1-c1ccc(C(c2c(C)[nH][nH]c2=O)c2c(C)[nH][nH]c2=O)o1	19	17	-8	12	-2	0
CCOC(=O)c1c(C)sc2c1N(C(=O)CCl)c1cc(Cl)ccc1S2	87*	39	-76*	91*	12	69*
O=C1/C(=C/c2ccc(Cl)cc2)SC(=S)N1CCC(=O)N1CCCCC1CCO (configuration not stated)	39	13	-12	4	20	19
COc1cccc(/C=C2\CCc3ccccc3C2=O)c1	-175	61*	-39	-257	25	5
Cc1c(CCC(=O)O)c(=O)oc2cc(OCc3cccc(F)c3)ccc12	-22	-15	6	-52	-7	1
COc1ccc(C(=O)Nc2ccc(NC(=O)c3ccccn3)cn2)cc1	-86	1	-5	-90	-14	-3
CCN(CC)C(=O)[C@H]1C[C@H](CC(=O)NCCN2CCOCC2)C(=O)N2CCc3c([nH]c4cc(-c5ccco5)ccc34)[C@]12C	-22	4	11	-3	-1	3
COC(=O)c1ccc2nc(-c3ccc(S(C)(=O)=O)cc3)cn2c1	-160	-3	-4	-143	-41	3

Source: PubChem BioAssay (Sanford-Burnham Center for Chemical Genomics)
